Measurements taken from PubChem BioAssay (Tox21).
Inconclusive results are not listed. Where a call stands in place of a potency, no number is given. Calls of active or inactive are those of the source. Unless noted, calls come from the whole dose curve.

Key:
[1] = qHTS assay to identify small molecule agonists of the sonic hedgehog signaling (Shh) pathway (AID 1259368);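 note: NIH/3T3-derived 3T3Gli1-Luc cells carrying a stable Gli1-driven firefly luciferase reporter; series mostly up to about 92 µM; nearly all actives have a fitted effect of over 15% in size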
In short: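 Luminescence was read after 30 min at room temperature with luciferase reagent. Before that, 3T3Gli1-Luc cells (NIH/3T3 clone, stable Gli1-Luc reporter; 2,000/well) were exposed to compounds for 24 hr at 37C, 5% CO2, compounds being added 4 hr post-plating.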

[2] = target: Estrogen receptor beta (Homo sapiens) (UniProt Q92731); assay: qHTS assay to identify small molecule agonists of the estrogen receptor beta (ER-beta) signaling pathway (AID 1259377; active = well fitted activation curve with a large enough effect in the signal ratio in the repeat runs, not every such curve was filed as active; the % refers to the signal ratio)
In short: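 Screening used GripTite ER-beta-UAS-bla cells held in 2% charcoal-stripped FBS medium. After overnight (16 hr) compound incubation at 37C, beta-lactamase activity was detected with a FRET substrate by fluorescence.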

[3] = target: Estrogen receptor beta (Homo sapiens) (UniProt Q92731); assay: qHTS assay to identify small molecule antagonists of the estrogen receptor beta (ER-beta) signaling pathway (AID 1259378; active = well fitted inhibition curve with a large enough effect in the signal ratio in the repeat runs, not every such curve was filed as active; the % refers to the signal ratio; note: potency is the fitted concentration of half-maximal effect)
In short: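 ER-beta-UAS-bla HEK293T cells in 2% charcoal-stripped FBS medium treated with compound plus 1nM final 17-beta-estradiol for 16 hr at 37C. Beta-lactamase reporter read by FRET substrate fluorescence after 2 hours at room temperature.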

[4] = qHTS assay to identify small molecule agonists of the androgen receptor (AR) signaling pathway in the presence of an antagonist - cell viability counter screen (AID 1259379; active = well fitted curve in the direction sought with a large enough effect in the repeat runs; an effect the other way counts as inactive or inconclusive;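 note: MDA-kb2 human breast cancer cells carrying an MMTV luciferase reporter; series mostly up to about 92 µM; nearly all actives have a fitted effect of over 25% in size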)
In short: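 Cytotoxicity counter-screen run in the same wells as the nilutamide-challenged (3.0 µM final) AR agonist assay in MDA-kb2 cells. Compounds tested at 15 concentrations for 16 h, 37 °C without CO2; CellTiter-Fluor fluorescence read.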

[5] = qHTS assay to identify small molecule agonists of the estrogen receptor beta (ER-beta) signaling pathway - cell viability counter screen (AID 1259380; active = well fitted curve in the direction sought with a large enough effect in the repeat runs; an effect the other way counts as inactive or inconclusive; note: nearly all actives have a fitted effect of over 30% in size; note: potency is the fitted concentration of half-maximal effect)
In short: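 Cell viability counter screen: CellTiter-Glo luminescence (30 min, room temperature) measured in the same wells as the beta-lactamase readout, after 16 hr compound exposure at 37C of ER-beta-bla HEK293T cells in 2% charcoal-stripped FBS medium.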

[6] = qHTS assay to identify small molecule antagonists of the estrogen receptor beta (ER-beta) signaling pathway - cell viability counter screen (AID 1259382; active = well fitted curve in the direction sought with a large enough effect in the repeat runs; an effect the other way counts as inactive or inconclusive; note: series mostly up to about 92 µM; nearly all actives have a fitted effect of over 55% in size)
In short: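 Cytotoxicity was measured in the same wells by CellTiter-Glo luminescence after 30 min at room temperature. Cells were ER-beta-bla HEK293T in charcoal-stripped serum, given compound together with 1 nM E2 and incubated 16 h at 37C.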

[7] = target: Estrogen receptor (Homo sapiens) (UniProt P03372); assay: qHTS assay to identify small molecule agonists of the estrogen receptor alpha (ER-alpha) signaling pathway in the presence of an antagonist (AID 1259383); note: top concentration of the series differs between compounds; nearly all actives have a fitted effect of over 15% in size
In short: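 Agonist-mode confirmation run in the presence of 10.0nM (final) ICI-182,780 antagonist. The reporter was ERE-driven luciferase in VM7Luc4E2 cells, grown in charcoal-stripped serum. Cells were exposed to 15-concentration compound series for 22hr, then ONE-Glo luminescence was read.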

[8] = qHTS assay to identify small molecule agonists or antagonists of the thyroid stimulating hormone receptor (TSHR) signaling pathway - wild type cell line counter screen (AID 1259384)
In short: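 Wild-type Hek293 cells, 800/well, 18 h at 37C, then compound with Ro20-1724 for 30 min RT. cAMP by HTRF (cAMP-d2/anti-cAMP cryptate), 1 h RT, fluorescence read. 15 concentrations, triplicates.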

[9] = target: Thyrotropin receptor (Homo sapiens) (UniProt P16473); assay: qHTS assay to identify small molecule antagonists of the thyroid stimulating hormone receptor (TSHR) signaling pathway (AID 1259385); note: nearly all actives have a fitted effect of over 20% in size; note: potency is the fitted concentration of half-maximal effect
In short: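 TSHR-HEK293 cells (800/well) plated 18 h, then compounds with Ro20-1724 and TSH at 1.5 ng/mL final, 30 min at room temperature. cAMP quantified by HTRF (cAMP-d2/anti-cAMP-cryptate, 1 h); 15 concentrations in triplicate.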

[10] = qHTS assay to identify small molecule agonists of the estrogen receptor alpha (ER-alpha) signaling pathway in the presence of an antagonist - cell viability counter screen (AID 1259386; active = well fitted curve in the direction sought with a large enough effect in the repeat runs; an effect the other way counts as inactive or inconclusive; note: nearly all actives have a fitted effect of over 30% in size; note: potency is the fitted concentration of half-maximal effect)
In short: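 Compounds tested at 15 concentrations for 22 h at 37C alongside 10.0nM (final) ICI-182,780 antagonist, in VM7Luc4E2 cells grown in phenol red-free, charcoal-stripped medium. Viability read by CellTiter-Fluor fluorescence after 1 h reagent incubation.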

[11] = target: Progesterone receptor (Homo sapiens) (UniProt P06401); assay: qHTS assay to identify small molecule agonists of the progesterone receptor (PR) signaling pathway (AID 1346784); note: nearly all actives have a fitted effect of over 30% in size
In short: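 Seed PR-UAS-bla HEK 293T cells (2% charcoal-stripped FBS), incubate 6 hr at 37C; add compounds in DMSO, 16 hr at 37C; add LiveBLAzer B/G substrate, 2 hr RT; read fluorescence intensity.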

[12] = target: Progesterone receptor (Homo sapiens) (UniProt P06401); assay: qHTS assay to identify small molecule antagonists of the progesterone receptor (PR) signaling pathway (AID 1346795; active = well fitted inhibition curve with a large enough effect in the signal ratio in the repeat runs, not every such curve was filed as active; the % refers to the signal ratio; note: potency is the fitted concentration of half-maximal effect)
In short: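 Screening used a GripTite HEK293T line with PR-responsive UAS-beta-lactamase. Cells were challenged with compound in the presence of 1 nM R5020 final for 16 hr at 37C; B/G FRET substrate, 2 hr room temperature, fluorescence.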

[13] = qHTS assay to identify small molecule antagonists of the progesterone receptor (PR) signaling pathway - cell viability counter screen (AID 1346798; active = well fitted curve in the direction sought with a large enough effect in the repeat runs; an effect the other way counts as inactive or inconclusive; note: nearly all actives have a fitted effect of over 50% in size; note: potency is the fitted concentration of half-maximal effect)
In short: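 Measures cytotoxicity in parallel with the PR antagonist reporter read: HEK293T PR-UAS-bla cells get compound and R5020 for 16 hr, and remaining viable cells are quantified by CellTiter-Glo luminescence.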

[14] = qHTS assay to identify small molecule agonists of the progesterone receptor (PR) signaling pathway - cell viability counter screen (AID 1346799); note: nearly all actives have a fitted effect of over 45% in size; note: potency is the fitted concentration of half-maximal effect
In short: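 Using the same plates as the PR reporter screen, HEK293T PR-UAS-bla cells received compounds for 16 hr at 37C and were then lysed with CellTiter-Glo; luminescence was read 30 min later at room temperature.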

[15] = qHTS assay to identify small molecule antagonists of the TGF-beta/Smad signaling pathway - cell viability counter screen (AID 1346824; active = well fitted curve in the direction sought with a large enough effect in the repeat runs; an effect the other way counts as inactive or inconclusive; note: nearly all actives have a fitted effect of over 50% in size)
In short: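 SBE-bla HEK 293T cells, incubated overnight, then compound plus 0.25 ng/mL TGF-beta1 (stock added) for 5 hr at 37 C. Viability was read in the same wells by CellTiter-Glo luminescence after 30 min at room temperature.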

[16] = qHTS assay to identify small molecule agonists of the TGF-beta/Smad signaling pathway - cell viability counter screen (AID 1346829; active = well fitted curve in the direction sought with a large enough effect in the repeat runs; an effect the other way counts as inactive or inconclusive; note: top concentration of the series differs between compounds; nearly all actives have a fitted effect of over 45% in size)
In short: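 Cytotoxicity counter screen: CellTiter-Glo luminescence (30 min, room temperature) measured in the SBE-bla HEK 293T reporter wells after 5 hr compound treatment at 37 C and the 2 hr substrate step.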

[17] = qHTS assay to identify small molecule agonists of the TGF-beta/Smad signaling pathway (AID 1346859; active = well fitted activation curve with a large enough effect in the signal ratio in the repeat runs, not every such curve was filed as active; the % refers to the signal ratio; note: series mostly up to about 77 µM)
In short: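 Beta-lactamase reporter activity downstream of Smad binding elements was measured in stably transfected HEK 293T cells; compounds were incubated for 5 hr, substrate for 2 hr at room temperature.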

[18] = target: Thyrotropin-releasing hormone receptor (Homo sapiens) (UniProt P34981); assay: qHTS assay to identify small molecule antagonists of the thyrotropin-releasing hormone receptor (TRHR) signaling pathway (AID 1346877; active = well fitted inhibition curve with a large enough effect in the repeat runs, not every such curve was filed as active; note: series mostly up to about 51 µM)
In short: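 Antagonist mode: after a 5 min room-temperature compound exposure, cells were stimulated with 1 nM (final) TRH. Dye-loaded TRHR-HEK293 cells were used, and calcium-dependent fluorescence was followed for 3 min, with 15-point titrations run in triplicate.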

[19] = qHTS assay to identify small molecule antagonists of the sonic hedgehog signaling (Shh) pathway (AID 1259369); note: nearly all actives have a fitted effect of over 45% in size; note: potency is the fitted concentration of half-maximal effect
In short: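 Antagonist mode: compound added to 3T3 Gli1-Luc cells followed by conditioned-medium stimulation, 24 h at 37 C, 5% CO2. Inhibition taken as loss of Gli1-driven luciferase luminescence.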

[20] = target: Androgen receptor (Homo sapiens) (UniProt P10275); assay: qHTS assay to identify small molecule agonists of the androgen receptor (AR) signaling pathway in the presence of an antagonist (AID 1259381); note: nearly all actives have a fitted effect of over 15% in size
In short: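 Agonist-mode confirmation run against 3.0 uM final nilutamide: compounds titrated at 15 concentrations onto MDA-kb2 MMTV-luciferase reporter cells. Luminescence measured with ONE-Glo following 16 hr incubation, 37C, 0% CO2.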

Thyrotropin-releasing hormone receptor (Homo sapiens), sequence (P34981 whole entry, looked up): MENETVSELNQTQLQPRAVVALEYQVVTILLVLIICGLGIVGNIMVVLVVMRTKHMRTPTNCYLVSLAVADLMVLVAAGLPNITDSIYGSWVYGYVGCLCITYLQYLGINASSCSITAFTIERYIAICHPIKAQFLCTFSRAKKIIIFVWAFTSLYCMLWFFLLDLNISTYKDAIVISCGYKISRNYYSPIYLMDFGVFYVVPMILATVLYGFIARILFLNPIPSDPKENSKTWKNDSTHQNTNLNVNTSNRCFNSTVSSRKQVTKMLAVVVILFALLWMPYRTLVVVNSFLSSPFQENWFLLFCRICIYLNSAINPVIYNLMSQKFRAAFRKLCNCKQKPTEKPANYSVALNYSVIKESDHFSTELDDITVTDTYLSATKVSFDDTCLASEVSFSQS
Estrogen receptor (Homo sapiens), sequence (P03372 whole entry, looked up): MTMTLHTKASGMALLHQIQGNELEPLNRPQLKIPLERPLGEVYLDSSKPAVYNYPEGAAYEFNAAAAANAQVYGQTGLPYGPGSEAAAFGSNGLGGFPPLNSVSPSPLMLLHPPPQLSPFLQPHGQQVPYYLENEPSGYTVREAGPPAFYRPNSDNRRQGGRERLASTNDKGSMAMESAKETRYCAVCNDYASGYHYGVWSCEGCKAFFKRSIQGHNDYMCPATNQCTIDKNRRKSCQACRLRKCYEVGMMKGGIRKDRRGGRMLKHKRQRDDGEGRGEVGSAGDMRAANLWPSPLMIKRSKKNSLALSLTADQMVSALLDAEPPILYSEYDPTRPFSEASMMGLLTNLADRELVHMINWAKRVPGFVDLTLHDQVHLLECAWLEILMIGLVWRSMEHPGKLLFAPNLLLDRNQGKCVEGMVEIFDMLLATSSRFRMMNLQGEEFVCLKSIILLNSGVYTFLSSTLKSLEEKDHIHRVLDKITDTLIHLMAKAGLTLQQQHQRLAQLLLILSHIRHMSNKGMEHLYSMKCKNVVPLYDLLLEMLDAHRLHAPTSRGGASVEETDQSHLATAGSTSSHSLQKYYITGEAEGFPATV
Thyrotropin receptor (Homo sapiens), sequence (P16473 whole entry, looked up): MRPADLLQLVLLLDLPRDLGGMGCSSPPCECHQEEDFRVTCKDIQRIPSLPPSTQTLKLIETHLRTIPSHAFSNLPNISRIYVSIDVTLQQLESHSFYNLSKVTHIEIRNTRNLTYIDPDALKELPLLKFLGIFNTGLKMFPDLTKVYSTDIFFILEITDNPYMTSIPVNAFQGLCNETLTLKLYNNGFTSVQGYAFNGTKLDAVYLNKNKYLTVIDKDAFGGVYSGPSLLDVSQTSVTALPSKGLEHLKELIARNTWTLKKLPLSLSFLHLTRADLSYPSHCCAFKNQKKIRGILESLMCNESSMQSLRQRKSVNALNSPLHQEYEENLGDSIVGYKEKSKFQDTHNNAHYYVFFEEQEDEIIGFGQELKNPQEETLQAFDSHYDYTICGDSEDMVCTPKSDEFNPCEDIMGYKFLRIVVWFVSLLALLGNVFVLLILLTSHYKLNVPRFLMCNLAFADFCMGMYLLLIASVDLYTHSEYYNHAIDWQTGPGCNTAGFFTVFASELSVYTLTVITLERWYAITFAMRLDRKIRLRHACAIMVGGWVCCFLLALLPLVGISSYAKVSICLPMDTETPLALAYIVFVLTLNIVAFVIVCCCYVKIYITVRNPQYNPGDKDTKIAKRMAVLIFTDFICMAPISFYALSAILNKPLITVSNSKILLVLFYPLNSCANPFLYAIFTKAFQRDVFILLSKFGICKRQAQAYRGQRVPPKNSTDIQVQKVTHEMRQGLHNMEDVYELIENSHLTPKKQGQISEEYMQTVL
Estrogen receptor beta (Homo sapiens), sequence (Q92731 whole entry, looked up): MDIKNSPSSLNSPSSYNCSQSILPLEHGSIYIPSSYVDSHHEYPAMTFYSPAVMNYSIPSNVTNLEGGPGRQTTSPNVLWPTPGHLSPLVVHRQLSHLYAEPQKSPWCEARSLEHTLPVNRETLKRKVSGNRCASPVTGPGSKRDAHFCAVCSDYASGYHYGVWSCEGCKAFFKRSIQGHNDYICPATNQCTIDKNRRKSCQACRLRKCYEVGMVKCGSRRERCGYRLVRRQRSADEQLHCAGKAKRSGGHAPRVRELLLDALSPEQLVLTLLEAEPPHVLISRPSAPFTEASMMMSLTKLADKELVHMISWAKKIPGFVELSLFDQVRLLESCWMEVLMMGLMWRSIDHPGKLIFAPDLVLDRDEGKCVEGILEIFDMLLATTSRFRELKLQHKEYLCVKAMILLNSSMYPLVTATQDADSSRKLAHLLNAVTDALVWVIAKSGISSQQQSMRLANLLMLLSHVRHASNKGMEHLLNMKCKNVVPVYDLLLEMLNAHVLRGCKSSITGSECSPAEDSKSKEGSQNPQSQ
Progesterone receptor (Homo sapiens), sequence (P06401 whole entry, looked up): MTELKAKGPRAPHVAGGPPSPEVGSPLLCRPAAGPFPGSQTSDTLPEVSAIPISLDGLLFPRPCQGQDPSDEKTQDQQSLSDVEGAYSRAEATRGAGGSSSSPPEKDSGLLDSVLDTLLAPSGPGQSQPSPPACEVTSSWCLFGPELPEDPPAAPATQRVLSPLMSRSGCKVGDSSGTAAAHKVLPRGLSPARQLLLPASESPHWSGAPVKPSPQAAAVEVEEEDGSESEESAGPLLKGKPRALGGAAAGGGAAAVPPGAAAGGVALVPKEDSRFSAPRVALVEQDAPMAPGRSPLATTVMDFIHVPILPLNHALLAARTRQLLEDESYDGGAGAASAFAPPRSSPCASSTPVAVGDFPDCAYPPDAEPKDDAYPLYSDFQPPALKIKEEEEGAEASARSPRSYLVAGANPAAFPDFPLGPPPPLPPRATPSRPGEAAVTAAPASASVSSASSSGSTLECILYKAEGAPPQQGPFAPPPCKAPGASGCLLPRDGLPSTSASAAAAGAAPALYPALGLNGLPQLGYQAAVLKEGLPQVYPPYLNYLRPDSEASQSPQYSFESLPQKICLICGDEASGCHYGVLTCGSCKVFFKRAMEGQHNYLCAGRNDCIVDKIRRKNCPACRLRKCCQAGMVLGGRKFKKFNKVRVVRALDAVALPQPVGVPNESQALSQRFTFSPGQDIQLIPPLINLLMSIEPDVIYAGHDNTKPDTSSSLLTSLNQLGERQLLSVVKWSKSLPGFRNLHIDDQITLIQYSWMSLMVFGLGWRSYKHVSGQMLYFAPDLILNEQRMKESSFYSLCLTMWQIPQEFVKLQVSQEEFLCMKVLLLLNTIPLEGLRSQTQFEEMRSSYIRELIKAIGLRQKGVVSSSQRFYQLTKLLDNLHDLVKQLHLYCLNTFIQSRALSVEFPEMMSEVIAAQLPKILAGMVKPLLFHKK
Androgen receptor (Homo sapiens), sequence (P10275 whole entry, looked up): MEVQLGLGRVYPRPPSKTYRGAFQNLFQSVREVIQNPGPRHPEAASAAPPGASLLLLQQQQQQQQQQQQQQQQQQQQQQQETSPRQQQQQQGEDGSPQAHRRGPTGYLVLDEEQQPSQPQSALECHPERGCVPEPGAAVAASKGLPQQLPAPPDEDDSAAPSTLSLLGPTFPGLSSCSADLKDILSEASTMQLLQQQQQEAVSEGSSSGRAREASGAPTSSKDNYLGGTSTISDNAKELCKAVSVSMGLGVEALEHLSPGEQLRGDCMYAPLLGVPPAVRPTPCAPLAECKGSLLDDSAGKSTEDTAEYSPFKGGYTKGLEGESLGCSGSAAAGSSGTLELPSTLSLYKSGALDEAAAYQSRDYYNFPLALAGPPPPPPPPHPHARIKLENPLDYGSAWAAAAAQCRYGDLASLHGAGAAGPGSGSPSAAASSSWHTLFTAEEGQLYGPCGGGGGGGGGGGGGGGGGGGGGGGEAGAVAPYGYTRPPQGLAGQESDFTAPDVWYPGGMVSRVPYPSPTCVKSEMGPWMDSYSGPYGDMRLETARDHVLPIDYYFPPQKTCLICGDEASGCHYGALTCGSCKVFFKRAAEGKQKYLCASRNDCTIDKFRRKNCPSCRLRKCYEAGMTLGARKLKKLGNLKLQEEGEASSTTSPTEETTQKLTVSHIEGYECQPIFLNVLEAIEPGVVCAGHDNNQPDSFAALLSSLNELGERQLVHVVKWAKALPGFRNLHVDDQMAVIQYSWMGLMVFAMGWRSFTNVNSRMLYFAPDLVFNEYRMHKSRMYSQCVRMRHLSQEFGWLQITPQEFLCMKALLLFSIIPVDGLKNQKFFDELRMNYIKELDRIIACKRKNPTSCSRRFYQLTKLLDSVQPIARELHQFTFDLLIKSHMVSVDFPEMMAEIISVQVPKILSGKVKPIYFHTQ

Row | SMILES | Potency [1] | Potency [2] | Potency [3] | Potency [4] | Potency [5] | Potency [6] | Potency [7] | outcome [8] | Potency [9] | Potency [10] | Potency [11] | Potency [12] | Potency [13] | Potency [14] | Potency [15] | Potency [16] | Potency [17] | outcome [18] | Potency [19] | Potency [20]
1 | OCCOCC#CCOCCO | inactive | inactive | inactive | inactive | inactive | inactive | inactive | inactive | inactive | inactive | inactive | inactive | inactive | inactive | inactive | inactive | inactive | inactive |  | 
2 | CC1=Nc2ccc3ccccc3c2C1(C)C | inactive |  |  |  |  |  | inactive | inactive | inactive |  |  |  | 12.2 µM (active) | 24.3 µM (active) |  | inactive |  |  | 30.6 µM (active) | inactive
3 | C1C[C@@H]2[C@H]3CC[C@H](C3)[C@@H]2C1 | inactive |  |  |  |  | inactive | inactive | inactive | inactive | inactive | inactive | inactive | inactive | inactive | inactive | inactive | inactive | inactive | inactive | 
4 | N#[N+]c1ccc2c(S(=O)(=O)[O-])cccc2c1O | inactive |  |  |  | inactive | inactive | inactive |  |  | 43.3 µM (active) | inactive |  |  | inactive | inactive | inactive | inactive | inactive | inactive | 
5 | CCOC(=O)c1ccccc1C(=C1C=C(Br)C(=O)C(Br)=C1)c1cc(Br)c(O)c(Br)c1 | inactive |  |  |  | 57.5 µM (active) |  | inactive | inactive | inactive | inactive |  | 18.2 µM (active) |  |  | inactive | inactive | inactive | inactive | inactive | 
6 | CC1CC(C)C(=O)C1=O (stereo unspecified) | inactive | inactive | inactive | inactive | inactive | inactive |  | inactive | inactive | inactive | inactive | inactive | inactive | inactive | inactive | inactive | inactive | inactive |  | 
7 | CN1CCCN=C1COC(=O)C(O)(c1ccccc1)C1CCCCC1 (stereo unspecified) | inactive | inactive | inactive | inactive | inactive | inactive | inactive | inactive |  | inactive | inactive | inactive | inactive | inactive | inactive | inactive | inactive |  |  | 
8 | O=c1[nH]ncc2ccccc12 | inactive | inactive | inactive |  | inactive | inactive | inactive | inactive | inactive | inactive | inactive | inactive | inactive | inactive | inactive | inactive | inactive |  |  | 
9 | C=C(C)CCCC(C)CCO (stereo unspecified) | inactive | inactive | inactive |  | inactive | inactive | inactive | inactive | inactive | inactive | inactive | inactive | inactive | inactive | inactive | inactive | inactive | inactive |  | 
10 | C=CC(=O)OCC1CC2CC1C1CCC(COC(=O)C=C)C21 (stereo unspecified) | inactive |  |  |  |  | inactive |  | inactive |  |  |  |  | inactive | inactive | inactive | inactive | inactive | inactive | 19.3 µM (active) | 
11 | N#CCc1ccc(Cl)cc1Cl | inactive |  |  |  | inactive | inactive | inactive | inactive | inactive | inactive | inactive | inactive | inactive | inactive | inactive | inactive | inactive |  | inactive | 
12 | CCCCCCCCC(CCCCCC)C(=O)O (stereo unspecified) | inactive |  |  |  | 8.63 µM (active) |  |  | inactive | inactive | inactive |  |  |  |  | inactive | inactive | inactive |  | inactive | 
13 | c1cc(N(CC2CO2)CC2CO2)ccc1Cc1ccc(N(CC2CO2)CC2CO2)cc1 (stereo unspecified) |  |  | 27.3 µM (active) |  | inactive | inactive | inactive | inactive |  |  |  |  |  |  |  | inactive |  | inactive | 15.4 µM (active) | inactive
14 | CN1C(=O)OC(C)(C)C1=O |  | inactive | inactive | inactive | inactive | inactive | inactive |  |  | inactive |  | inactive | inactive | inactive | inactive | inactive | inactive | inactive | inactive | 
15 | CC(=O)[C@H]1[C@H](C#N)C[C@H]2[C@@H]3CC=C4C[C@@H](O)CC[C@]4(C)[C@H]3CC[C@@]21C | inactive | inactive |  |  | 29.5 µM (active) |  | inactive |  |  |  | inactive |  | inactive | inactive | inactive | inactive |  | inactive |  | 
16 | COc1ccccc1N1CCN(CCCCNC(=O)c2ccc(-c3ccc(C(C)=O)cc3)cc2)CC1 | inactive |  |  |  | inactive | inactive | inactive | inactive | 18.8 µM (active) |  | inactive | inactive | inactive | inactive | inactive | inactive | inactive |  |  | 
17 | Oc1c(I)cc(I)c2cccnc12 |  |  | 6.68 µM (active) |  |  | inactive | inactive | inactive | inactive |  |  | 7.5 µM (active) | inactive |  | inactive | inactive | inactive | inactive |  | 
18 | CCCCCCNC(=O)n1cc(F)c(=O)[nH]c1=O | inactive |  | inactive | inactive |  | inactive |  | inactive | inactive | inactive |  |  | inactive | inactive |  | inactive | inactive | inactive |  | 
